Assay results as given in PubChem BioAssay (NCI).
The panel holds about 83,000 compounds, 20% with a hit somewhere; the sample as a whole holds those more often.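 Plates (96-well) were seeded with cells, treated with compound at one concentration, and incubated for 48 hours before percent growth was determined.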 Unmarked numbers belong to inactive results. Activity calls are given as the source filed them. The calls were made as follows: active = growth percent below 10; inactive = the rest.

Columns and labels:
Experiment in all cases: NCI-60 one-dose screen, 48 h (100 = growth as untreated, 0 = no growth, -100 = all killed)
SR leukemia = settings: 10 µM unless noted
RPMI-8226 leukemia = settings: 10 µM unless noted
OVCAR-8 ovarian = settings: 10 µM unless noted
OVCAR-5 ovarian = settings: 10 µM unless noted
OVCAR-4 ovarian = settings: 10 µM unless noted
SK-OV-3 ovarian = settings: 10 µM unless noted
IGROV1 ovarian = settings: 10 µM unless noted
OVCAR-3 ovarian = settings: 10 µM unless noted
HS 578T breast = settings: 10 µM
NCI/ADR-RES ovarian = settings: 10 µM unless noted

| Structure (SMILES) | growth (SR leukemia) | growth (RPMI-8226 leukemia) | growth (OVCAR-8 ovarian) | growth (OVCAR-5 ovarian) | growth (OVCAR-4 ovarian) | growth (SK-OV-3 ovarian) | growth (IGROV1 ovarian) | growth (OVCAR-3 ovarian) | growth (HS 578T breast) | growth (NCI/ADR-RES ovarian) |
| --- | --- | --- | --- | --- | --- | --- | --- | --- | --- | --- |
| COc1cccc2nc(Nc3cccc(NC(=O)c4ccc(N5CCN(C)CC5)c(C(F)(F)F)c4)c3)ccc12 | -7.69% (active) | 7.17% (active) | 30.7% | 61.5% | 39.5% | 81.7% | 28.6% | 29.6% | 32.6% | 43.9% |
| COc1ccc2nc(C)cc(Nc3ccccc3O)c2c1 | -32.8% (active) | 25% | 32.6% | 108% | -76.1% (active) | -41.5% (active) | 44.9% | -35.5% (active) | -3.7% (active) | 46.9% |
| COc1ccc(C2=CC(c3ccc(OC)cc3Br)N3C=CSC3=N2)cc1 (stereo not given) | -22.1% (active) | -9.05% (active) | 73.7% | 84.6% | 79.7% | 98.2% | 37.8% | 37.5% | 87.7% | 86.5% |
| COc1cc2cc(C(=O)Nc3ccccc3)c(N)nc2cc1OC | -35.8% (active) | -21.2% (active) | -44.8% (active) | 73% | 22.3% | 23% | -11.7% (active) | 27.8% | 36.2% | -29.1% (active) |
| CCOC(=O)C1=C(C)NC(SCc2nnc(-c3ccc(Cl)cc3)o2)=NC1c1ccc(Cl)cc1 (stereo not given) | 42.9% | 35.8% | 74.8% | 89.6% | 70% | 82.6% | 62.3% | 70.8% | 83.7% | 69.9% |
| COc1ccc(-c2nsc3c2NC(=O)CC3c2ccc3c(c2)OCO3)cc1 (stereo not given) | -21.6% (active) | 2.77% (active) | 26.2% | 48.6% | 66.8% | 24.4% | 19.7% | -26.3% (active) | 17.6% | 13.9% |
| O=C1OCC2=C1C(c1cccc(Br)c1)c1cc3c(cc1N2CCO)OCCO3 (stereo not given) | 29.8% | 21.4% | 9.03% (active) | 39.5% | 53.4% | 32.3% | 18.3% | -61.5% (active) | 8.74% (active) | 8.43% (active) |
| O=C(Oc1c(Cl)c(Cl)c(Cl)c(Cl)c1Cl)C1CCCN1C(=O)OCc1ccccc1 (stereo not given) | 30.1% | 6.32% (active) | 34.7% | 94.9% | 51% | 46.4% | 37.3% | 79.1% | 73.2% | 27.6% |
| Oc1c(-c2cc(C(F)(F)F)[nH]n2)cc(Cl)c(OCc2ccc(Cl)cc2)c1-c1ccc(Cl)c(C(F)(F)F)c1 | 15.2% | -27.9% (active) | 9.67% (active) | 30.3% | 19% | 6.29% (active) | 19.8% | 10.5% | 5.31% (active) | 9.38% (active) |
| Oc1ccc(Nc2ncnc3c2sc2ncccc23)cc1 | 7.62% (active) | 31.9% | 7.28% (active) | 65% | 84.3% | 30.3% | 52.3% | 55.8% | 82.7% | 15.6% |
| COc1c(B(O)O)cccc1-c1nc2ccc3[nH]ncc3c2c2c1CCCC2 | 13.9% | 7.44% (active) | 17% | 29.5% | 74.2% | 6.76% (active) | 13.8% | 19.3% | 14.6% | 50.7% |
| c1ccc(C(Nc2ccccn2)(c2ccccc2)c2ccccc2)cc1 | 97% | 34.7% | 70.4% | 77.6% | 79.9% | 67.5% | 88.7% | 82% | 93.4% | 63.3% |
| NNC(=O)Cc1ccccc1 | 88.9% | 88.4% | 87.6% | 77.1% | 97.4% | 78.4% | 97.5% | 96% | 95.7% | 72.2% |
| CNC(=O)c1cc(Oc2ccc(NC(=O)c3nc(S(C)(=O)=O)sc3-c3ccc(F)cc3)cc2)ccn1 | 88% | 15.9% | 102% | 107% | 91.7% | 118% | 100% | 50% | 101% | 94.7% |
| O=C(Nc1ccc2[nH]c3ccccc3c2c1)c1ccccc1Cl | 17.6% | 67.5% | 72.4% | 82.4% | 101% | 50.5% | 50.1% | 50.9% | 70.6% | 18.8% |
| COc1ccc(/C=C2\Cc3c(Br)cccc3C2=O)c(OC)c1 | 52.2% | 60.9% | 80.8% | 85.3% | 72.1% | 80.8% | 74.1% | 67.2% | 80.5% | 50.1% |
| COc1ccc(C(=O)C(C#N)c2cc(OC)c(OC)c(OC)c2)cc1 (stereo not given) | 71.5% | 96.7% | 93% | 106% | 102% | 105% | 110% | 111% | 105% | 108% |
| CC1=C(O)C(=O)C(c2c(C)cc(C)c(Br)c2C)=C(O)C1=O | 48.9% | 36.7% | 68.4% | 70.1% | 45.6% | 88.3% | 46.3% | 54.2% | 76.4% | 73.4% |
| Cc1cc(C)c2c(n1)sc1c(Nc3ccc(OCc4ccccc4)cc3)ncnc12 | 95.5% | 95.1% | 104% | 109% | 107% | 106% | 97.5% | 100% | 108% | 100% |
| O=C(CCc1nc2sc3c(c2c(=O)[nH]1)CCC3)NCc1cn(-c2ccccc2)nc1-c1ccccc1 | -18% (active) | 90% | 44.3% | 86.2% | -48% (active) | 68.5% | 93% | 16.9% | 48.4% | 69.5% |
| COc1ccc(Sc2[nH]c(C=O)c3ccccc23)cc1 | 16.6% | -17.3% (active) | 69.3% | 28.5% | 60.3% | 47.7% | 73.1% | 65.7% | 54.4% | 46.8% |
| c1ccc(-c2[nH]c3ccccc3c2-c2ccccc2)cc1 | 88.6% | 32.6% | 92% | 91.8% | 78% | 95% | 120% | 96.1% | 106% | 95.7% |
| Cc1c(O)c(=O)n(-c2ccccc2)n1C | 91.4% | 104% | 109% | 87.2% | 111% | 105% | 117% | 108% | 127% | 105% |
| COc1ccc2c(c1)CCCC21C(=O)Nc2c(Cl)cccc21 (stereo not given) | 29.6% | 82.9% | 84.6% | 92.9% | 96.1% | 71.9% | 88.5% | 76.3% | 85.8% | 18.3% |
| C#CC[C@@H]1C[C@]2(C)[C@H]3CC[C@@H]4[C@H]5C(C(=C)C)CC[C@]5(C(=O)NCCCCN)CC[C@@]4(C)[C@]3(C)CC[C@H]2C(C)(C)[C@H]1OC(C)=O (stereo not given in full) | -7.19% (active) | -39.1% (active) | -47.5% (active) | -87.3% (active) | -61.8% (active) | 111% | -59% (active) | -87.3% (active) | -26.2% (active) | -53.4% (active) |
| O=C(Nc1ccccc1)C(CCCCN1C(=O)c2ccccc2C1=O)N1C(=O)c2ccccc2C1=O (stereo not given) | 92.7% | 86.2% | 103% | 103% | 106% | 107% | 110% | 107% | 106% | 98.6% |
| N=C(N)c1ccc(-c2ccc(-c3cc(Cl)cc(Cl)c3)o2)nc1 | -27.4% (active) | -45.2% (active) | -49.4% (active) | -62.3% (active) | -57.7% (active) | -86.5% (active) | -41.3% (active) | -95.2% (active) | 83.4% | -29.8% (active) |
